PubChem BioAssay (NCI)
The panel holds about 83,000 compounds, 20% with a hit somewhere; the sample as a whole holds those more often.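 Activity criterion: percent growth below 10, measured after cells in 96-well plates were exposed to a single compound concentration for 48 hours.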 The source made the active and inactive calls.

Experiments:
Experiment in all cases: NCI-60 one-dose screen, 48 h (100 = growth as untreated, 0 = no growth, -100 = all killed)
Settings in all cases: 10 µM unless noted
[1] = test system: NCI-H23 lung
[2] = test system: NCI-H226 lung
[3] = test system: NCI-H322M lung
[4] = test system: HOP-62 NSCLC
[5] = test system: NCI-H460 lung
[6] = test system: HOP-92 NSCLC
[7] = test system: NCI-H522 lung
[8] = test system: A549/ATCC NSCLC
[9] = test system: 786-0 renal
[10] = test system: COLO 205 colon

Measured: growth

Clc1cccc(N2COOC3(OOC2)C2CC4CC(C2)CC3C4)c1
inactive: [1] 49% | [2] 96.2% | [3] 99.6% | [4] 73% | [5] 87.2% | [8] 76% | [10] 111%
active: [6] -7.89% | [7] 2.67% | [9] 7.65%

CC[C@H](C)[C@H](NC(=O)C12C3C4C1C1C2C3C41NC)C(=O)N(C)[C@H](C[C@@H](OC(C)=O)c1nc(C(=O)N[C@@H](Cc2ccccc2)C[C@H](C)C(=O)OC)cs1)C(C)C (stereo not given in full)
inactive: [1] 31.6% | [2] 41.4% | [3] 51.9% | [4] 16.9% | [6] 34.1% | [8] 31.4% | [9] 19.1%
active: [5] 6.43% | [7] -4.71% | [10] -15.5%

O=C1NC(=O)C(=Cc2cn(C(=O)c3ccccc3)c3ccccc23)C(=O)N1
inactive: [1] 98% | [2] 92.3% | [3] 95.5% | [4] 93.4% | [5] 97.6% | [6] 71.8% | [7] 85.8% | [8] 101% | [9] 101% | [10] 113%

CC12CCC3C(C=CC4=C(N)C(=O)CCC43C)C1CCC2=O (stereo not given)
inactive: [1] 74.1% | [2] 96.3% | [3] 88.4% | [4] 112% | [5] 83.8% | [6] 61.9% | [7] 76.6% | [8] 103% | [9] 89.3% | [10] 121%

COc1cc2c(=O)n(C3CCCCCCC3)c3c4cc[nH]c4ncc3c2cc1OC
active: [4] 6.39%
inactive: [1] 57.5% | [2] 17.8% | [3] 34.8% | [5] 13.6% | [6] 46.2% | [7] 48.8% | [8] 25.4% | [9] 31.2% | [10] 58.5%

CCN(CCO)C(Cc1ccccc1)c1ccccc1 (stereo not given)
inactive: [1] 93.1% | [2] 101% | [3] 106% | [4] 96.5% | [5] 104% | [6] 100% | [7] 87.9% | [8] 103% | [9] 105% | [10] 102%

O=C([O][Hg][CH2]C1OCCOC1[CH2][Hg][O]C(=O)c1ccccc1)c1ccccc1 (stereo not given)
active: [6] -88.3% | [7] -64.1% | [10] -64.7%
inactive: [1] 46.7% | [2] 118% | [3] 116% | [4] 98.6% | [5] 117% | [8] 101% | [9] 79.4%

CCn1cnc2c(Nc3cccc(Cl)c3)nc(N[C@@H]3CCCC[C@@H]3N)nc21
inactive: [2] 10.6% | [3] 15.4%
active: [1] -21.5% | [4] -11.1% | [5] 1.68% | [6] -9.78% | [7] -32.4% | [8] -7.67% | [9] 1.83% | [10] -67.6%

O=C(CC1(O)C(=O)N(Cc2ccccc2)c2ccc(Br)cc21)c1ccc(C(=O)NCC2CCC3(CC2)OOC2(CCCCC2)OO3)cc1 (stereo not given)
inactive: [3] 73.9%
active: [1] -74.3% | [2] -33% | [4] -55.6% | [5] -41% | [6] -74.1% | [7] 2.53% | [8] -61.1% | [9] -70.7% | [10] -49.5%

CC(C)(C)C(=O)OCOP(=O)(OCOC(=O)C(C)(C)C)C1CCCN(O)C1=O (stereo not given)
active: [1] -13.4% | [2] -1.39% | [5] 1.85% | [6] 7.23% | [7] -7.58% | [10] -16.8%
inactive: [3] 14.7% | [4] 18.2% | [8] 10.8% | [9] 12.4%

CC1(C)N=C(N)N=C(N)N1c1ccc(CCC(=O)Nc2ccc(S(=O)(=O)F)cc2)c(Cl)c1
active: [5] 6.19% | [7] -0.414% | [8] -5.32%
inactive: [1] 29.9% | [2] 46.6% | [3] 57.9% | [4] 19.9% | [6] 33.7% | [9] 20.6% | [10] 45.3%

CC(C)CCC(=O)O[C@H]1CC[C@H]2[C@@H]3CCC4=CC(=O)CC[C@]4(C)[C@H]3CC[C@]12C
inactive: [1] 95.2% | [2] 97.5% | [3] 93.4% | [4] 102% | [5] 98.7% | [6] 112% | [7] 93.3% | [8] 96% | [9] 105% | [10] 106%

CC(=O)C(c1c(O)c2ccccc2oc1=O)c1cc(=O)oc2c1ccc1ccccc12 (stereo not given)
inactive: [1] 100% | [2] 90.7% | [3] 106% | [4] 90.9% | [5] 102% | [6] 65.4% | [7] 96.2% | [8] 97% | [9] 96.3% | [10] 112%

CCCCCCCC[n+]1ccc2ccccc2c1
inactive: [1] 36.5% | [2] 61.4% | [3] 99.2% | [4] 77.2% | [5] 73.9% | [6] 52% | [7] 29.8% | [8] 88.7% | [9] 75.5% | [10] 59%
